Source: PubChem BioAssay
A selection: hits, their analogues and other compounds. The true share with any hit is near 31%.
CYP2C9 inh: inhibitors of human CYP2C9 | P11712 | CYP2C9 Supersomes, luciferin-H conversion, luminescence | inhibition, % at 5 µM | actives 20% (n = 96,000);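 active = blocking of liver enzyme CYP2C9 beyond about 50% at 5 µM, limit read from the data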
PLAP activator: activators of human placental alkaline phosphatase | purified PLAP enzyme, luminescent substrate read-out; hits give high values | actives 1.2% (n = 96,000) | activation fold at 20 µM | P05187; in the data active = activation fold above about 2
Target sequence (P05187 whole entry, looked up): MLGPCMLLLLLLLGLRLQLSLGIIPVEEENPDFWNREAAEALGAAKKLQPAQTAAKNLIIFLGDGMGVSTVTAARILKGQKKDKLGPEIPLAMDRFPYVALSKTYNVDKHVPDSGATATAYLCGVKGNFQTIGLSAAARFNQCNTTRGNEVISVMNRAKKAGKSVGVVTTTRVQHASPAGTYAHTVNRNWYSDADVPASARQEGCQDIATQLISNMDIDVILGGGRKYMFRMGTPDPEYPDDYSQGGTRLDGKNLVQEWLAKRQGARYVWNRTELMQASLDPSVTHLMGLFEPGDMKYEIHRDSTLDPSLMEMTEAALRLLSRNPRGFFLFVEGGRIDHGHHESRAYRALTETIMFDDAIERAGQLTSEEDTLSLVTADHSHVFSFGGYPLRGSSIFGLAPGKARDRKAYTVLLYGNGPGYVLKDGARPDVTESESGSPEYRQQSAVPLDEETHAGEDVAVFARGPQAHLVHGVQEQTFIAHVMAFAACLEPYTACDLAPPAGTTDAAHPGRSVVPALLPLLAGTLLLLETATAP
CYP2C9 activ: CYP2C9 (human) activation; recombinant CYP2C9, luciferin-H conversion, luminescence; hits give high values; factor 1 = untreated enzyme, 0 = blocked; activation factor at 5 µM; actives 1.4% (n = 96,000); AID 1024;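 active = activation factor of 2 or more for CYP2C9 at a 5 µM dose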
CYP2C19 inhib: human CYP2C19 inhibition. P33261. CYP2C19 Supersomes, luciferin-H EGE luminescence, 30 min. inhibition, % at 5 µM. actives 21% (n = 96,000);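 active = CYP2C19 inhibition above a set limit at 5 µM in the primary screen, cut at about 50% in these data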
CYP2C19 activ: cytochrome P450 2C19 (human) activation. P33261. recombinant CYP2C19, luciferin-H EGE luminescence; hits give high values; 0 = fully inhibited enzyme, 1 = untreated enzyme. activation factor at 5 µM. 96,000 tested, under 10 active. AID 1025;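 active = activation factor of at least 2 at 5 µM in the primary screen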
Hits are given with their value; 0 = inactive.

SMILES	CYP2C9 inh	PLAP activator	CYP2C9 activ	CYP2C19 inhib	CYP2C19 activ
O=C(COc1ccc(Cl)cc1)Nc1nc(-c2ccc(S(=O)(=O)N3CCOCC3)cc2)cs1	91.7	0	0	57.9	0
CCOCc1nnc(NS(C)(=O)=O)s1	0	0	0	0	0
CNc1nc(C)c(C(=O)c2ccc(Cl)cc2)s1	61	0	0	66	0
Cc1ccc(S(=O)(=O)c2nc(S(C)(=O)=O)sc2N(C)C)cc1	0	0	0	0	0
COC(=O)Cn1cc(C(=O)OC)c2ccccc21	0	0	0	0	0
OCCNc1ncnc2c1c(-c1ccccc1)c(-c1ccccc1)n2Cc1ccco1	56	2	0	0	0
COCc1cc(=O)n2[nH]c(C(F)(F)F)nc2n1	0	0	0	0	0
Cc1csc(C2=C(O)CN(c3ccc4c(c3)OCCOCCOCCOCCO4)C2=N)n1	0	0	0	0	0
Nc1nc(CN2CCN(Cc3ccc4c(c3)OCO4)CC2)nc(Nc2ccccc2)n1	0	0	0	0	0
COCCn1ccc(O)c(Cc2ccc(Cl)cc2)c1=O	0	0	0	0	0
O=C1C2C3C=CC([C@@H]2C(=O)N1c1nccs1)C31CC1 (stereo partly specified)	0	0	0	76	0
CCOc1cc(C2C(C(=O)c3ccccc3)=C(C(=O)OC)Nc3nnnn32)ccc1O (stereo unspecified)	0	0	0	0	0
Cc1ccc(S(=O)(=O)c2nc(Nc3nccs3)sc2Cl)cc1	60	0	0	68	0
CC(=O)/C(=C\Nc1ccc(OCc2ccccc2)cc1)c1ccccc1	85	0	0	0	0
O=C(c1ccc(C(=O)N2CCCc3ccccc32)nc1)N1CCCc2ccccc21	0	0	0	0	0
CCOC(=O)COn1c(=O)c(=O)n(O)c2ccccc21	89.9	0	0	99.2	0
N#Cc1ccsc1NC(=O)CSc1nnc(-c2ccccc2)o1	85	0	0	0	0
Cc1ccc(S(=O)(=O)Nc2nncs2)cc1	0	0	0	0	0
CCOc1ccc2nc(NCCNC(=O)C(C)C)c(C)cc2c1	94	0	0	77	0
O=C1Nc2ccccc2OC1CC(=O)N1CCN(c2cccc(C(F)(F)F)c2)CC1 (stereo unspecified)	72	0	0	0	0
CCOC(=O)C1CCCN(c2c(Nc3cccc(C)c3)c(=O)c2=O)C1 (stereo unspecified)	52.4	0	0	0	0
O=C(Cn1nnc(-c2ccccc2NC(=O)c2ccco2)n1)NC1CCCCC1	64	0	0	0	0
O=C(Nc1ccccc1)N(Cc1ccc(Cl)cc1)CC(O)C(F)(F)F (stereo unspecified)	53	0	0	0	0
COc1ccc(CCNC(=O)COC(=O)c2cnccn2)cc1	0	0	0	0	0
Cc1ccc(C)c(N(CC(=O)NCCSCc2ccco2)S(C)(=O)=O)c1	88	0	0	81	0
SMILES	CYP2C9 inh	PLAP activator	CYP2C9 activ	CYP2C19 inhib	CYP2C19 activ
COc1ccc(C2C(C#N)=C(N)N(Nc3ccccc3)C3=C2C(=O)CC(C)(C)C3)cc1C (stereo unspecified)	0	0	0	0	0
O=c1nc(N2CCOCC2)ccn1-c1nc(-c2ccccc2)oc1-c1ccccc1	55	0	0	0	0
Cc1ccc(C(=O)CSC2=C(C#N)C(c3ccco3)C3=C(CCCC3=O)N2)cc1 (stereo unspecified)	92	0	0	88	0
COC(=O)Nc1sc2c(c1C(N)=O)CCCCCC2	0	0	0	55	0
COc1cc(NS(=O)(=O)c2ccc(N/C=C(\C#N)c3nc4cc(Cl)ccc4o3)cc2)nc(OC)n1	63	2.1	0	0	0
O=S(=O)(/N=C(\Nc1ccc(F)cc1)C(F)(F)F)c1ccccc1	55.9	0	0	0	0
CCOC(=O)c1c(CC(C)C)csc1NC=O	0	0	0	0	0
COc1cc(C2=NOC(C(=O)NCc3ccc(F)cc3)C2)cc(OC)c1OC (stereo unspecified)	0	0	0	69	0
Cc1cccc(N(CC(=O)Nc2ccccc2F)S(C)(=O)=O)c1	69	0	0	92	0
Cc1csc(NC(=O)C(Cc2ccccc2)n2cccc2)n1 (stereo unspecified)	63	0	0	0	0
CCN(CC)CCNc1nc(-c2ccccc2)nnc1C(F)(F)F	0	0	0	0	0
COc1ccccc1N1CCN(C(=O)COc2ccc(Cl)cc2Br)CC1	0	0	0	54	0
O=C(c1ccccc1)N(CCN1CCOCC1)C1(C(=O)Nc2ccccc2)CCCCC1	0	0	0	69.2	0
Cc1cc(C)c2c(CN3CCN(CCO)CC3)cc(=O)oc2c1	0	0	0	0	0
O=C(C1CCN(S(=O)(=O)c2ccc3c(c2)OCCO3)CC1)N1CCc2ccccc21	0	0	0	0	0
CCCCN(Cc1cc2cc(OC)ccc2[nH]c1=O)C(=O)c1ccco1	70	0	0	74	0
O=C(O)CCCC(=O)N1CCc2cc(S(=O)(=O)N3CCc4ccccc43)ccc21	0	0	0	0	0
COC(=O)C1C(O)=C(C=NCC(C)N=CC2=C(O)C(C(=O)OC)C(C)(C)CC2=O)C(=O)CC1(C)C (stereo unspecified)	0	2.2	0	0	0
CCC(C)NS(=O)(=O)c1ccc(OCC(=O)N2CCCCC2)cc1 (stereo unspecified)	0	0	0	0	0
Cc1ccc(S(=O)(=O)NCC(=O)N(CC(=O)NC2CCCCC2)CC2CCCO2)cc1 (stereo unspecified)	0	0	0	0	0
CC(NC(=O)C1(C)CC1(Br)Br)C(C)(C)C (stereo unspecified)	0	0	0	0	0
Cc1ccc(NC(NC(=O)c2cccs2)C(Cl)(Cl)Cl)cc1 (stereo unspecified)	99	0	0	95	0
CCc1ccccc1NC(=O)C(Cc1cccc(OC)c1OC)c1nn[nH]n1 (stereo unspecified)	50	0	0	0	0
Cc1ccc(N2CC(C(=O)N3CCc4ccccc4C3)CC2=O)cc1 (stereo unspecified)	67	0	0	0	0
CC1CCc2nc(NC(=O)CN3CCN(Cc4ccc5c(c4)OCO5)CC3)sc2C1 (stereo unspecified)	76	0	0	72	0
SMILES	CYP2C9 inh	PLAP activator	CYP2C9 activ	CYP2C19 inhib	CYP2C19 activ
O=C(Cn1ccsc1=NC(=O)c1ccco1)c1ccccc1	0	0	0	0	0
CCOC(=O)N1CCN(CC(=O)Nc2cccc(Br)c2)CC1	0	0	0	0	0
O=C(Nc1ccccc1O)c1ccc(Cl)cc1	0	0	0	0	0
CC(C)(C)c1cn(-c2ccc(F)cc2)c(=S)[nH]1	0	0	0	63	0
COc1ccc(N2CCN(C(CNS(=O)(=O)c3cc(F)ccc3F)c3cccnc3)CC2)cc1 (stereo unspecified)	57	0	0	74	0
CCC(C)c1ccc(NC(=O)c2cccnc2)cc1 (stereo unspecified)	0	0	0	0	0
Cc1cc(C)c(NC(=O)/C(=C/c2ccco2)c2ccccc2)c(C)c1	68	0	0	77	0
O=C(c1ccc(NS(=O)(=O)c2ccccc2)cc1)N1CCN(Cc2ccc3c(c2)OCO3)CC1	94	0	0	0	0
CCN(CC)S(=O)(=O)c1cc(-c2nnc(-c3ccc(Br)cc3)o2)ccc1Cl	60.4	0	0	0	0
CC(O)c1n(C)c(Cl)c[n+]1C (stereo unspecified)	0	0	0	0	0
CC(C)C(c1nnnn1CC1CCCO1)N1CCN(Cc2ccc3c(c2)OCO3)CC1 (stereo unspecified)	0	0	0	0	0
O=C(O)Cn1c(-c2cscn2)nc2ccccc21	0	0	0	0	0
